# Measurements: PubChem BioAssay (Tox21)
# Several values for one entry are separate records, joined by “and”; a condition that tells them apart may be missing. Equal values may be shown once. Results filed as inconclusive are left out. Where a call stands in place of a potency, no number is given. The source holds several records for some structures; these can differ, active in one and inactive in another. Activity calls are given as the source filed them. Unless noted, calls follow the shape of the dose curve; as a rule, active = well fitted curve in the direction sought with a large enough effect in the repeat runs; inconclusive = weak or mixed curves; inactive = no such curve, though single readings can be large; an effect the other way counts as inactive or inconclusive.
# Key:
# [1] = qHTS assay to identify aromatase inhibitors - cell viability counter screen (AID 743084);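 also: cells stimulated with testosterone during compound exposure; nearly all actives have a fitted effect of over 55% in size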
# [2] = target: Aryl hydrocarbon receptor (Homo sapiens) (UniProt P35869); assay: qHTS assay to identify small molecule that activate the aryl hydrocarbon receptor (AhR) signaling pathway (AID 743085); also: nearly all actives have a fitted effect of over 15% in size; also: potency is read from the fitted curve at half-maximal effect;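 as to activation: HG2L7.5c1 human HepG2 liver cells with stably integrated DRE-driven firefly reporter; series mostly up to about 70 µM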
# Chain of Aryl hydrocarbon receptor (Homo sapiens) (P35869 whole entry, looked up): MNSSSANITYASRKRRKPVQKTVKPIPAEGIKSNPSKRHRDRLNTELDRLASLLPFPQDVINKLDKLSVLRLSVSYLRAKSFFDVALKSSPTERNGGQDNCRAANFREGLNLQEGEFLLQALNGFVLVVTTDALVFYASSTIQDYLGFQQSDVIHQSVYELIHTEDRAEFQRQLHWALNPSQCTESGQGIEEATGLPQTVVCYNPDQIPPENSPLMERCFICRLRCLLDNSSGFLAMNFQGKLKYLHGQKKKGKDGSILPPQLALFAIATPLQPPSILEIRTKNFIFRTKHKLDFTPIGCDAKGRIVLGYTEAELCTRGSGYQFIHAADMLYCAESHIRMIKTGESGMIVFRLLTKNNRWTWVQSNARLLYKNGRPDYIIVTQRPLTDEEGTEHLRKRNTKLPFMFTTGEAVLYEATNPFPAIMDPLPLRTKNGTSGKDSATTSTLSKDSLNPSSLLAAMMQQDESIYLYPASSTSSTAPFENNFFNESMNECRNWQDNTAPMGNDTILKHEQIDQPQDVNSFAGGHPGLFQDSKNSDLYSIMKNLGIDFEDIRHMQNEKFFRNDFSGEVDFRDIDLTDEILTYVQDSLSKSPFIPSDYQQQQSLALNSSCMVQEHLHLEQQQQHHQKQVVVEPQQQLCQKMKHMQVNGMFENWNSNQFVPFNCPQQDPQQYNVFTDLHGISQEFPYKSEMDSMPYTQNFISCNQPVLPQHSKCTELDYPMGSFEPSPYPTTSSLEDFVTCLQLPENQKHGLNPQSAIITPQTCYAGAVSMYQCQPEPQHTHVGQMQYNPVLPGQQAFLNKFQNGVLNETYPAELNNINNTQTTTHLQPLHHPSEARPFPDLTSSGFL
# Method in brief: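 24 h compound exposure, 37C, HepG2-derived HG2L7.5c1 cells with DRE-responsive luciferase. Readouts: fluorescence viability, then luminescence at room temperature after 30 min.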
# [3] = qHTS assay to identify small molecule that activate the aryl hydrocarbon receptor (AhR) signaling pathway - cell viability counter screen (AID 743086);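 also: HepG2 liver cells carrying the AhR DRE luciferase reporter; series mostly up to about 70 µM; nearly all actives have a fitted effect of over 45% in size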
# Method in brief: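 HepG2-AhR-luc (HG2L7.5c1) cells, 4000/well, were preincubated 5 h at 37C, exposed to compound in qHTS format for 24 hr at 37C, then given CellTiter-Fluor for 30 min; viability was read as fluorescence in the reporter wells.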
# [4] = target: Peroxisome proliferator-activated receptor gamma (Homo sapiens) (UniProt P37231); assay: qHTS assay to identify small molecule agonists of the peroxisome proliferator-activated receptor gamma (PPARg) signaling pathway (AID 743094; active = well fitted activation curve with a large enough effect in the signal ratio in the repeat runs, not every such curve was filed as active; the % refers to the signal ratio)
# Chain of Peroxisome proliferator-activated receptor gamma (Homo sapiens) (P37231 whole entry, looked up): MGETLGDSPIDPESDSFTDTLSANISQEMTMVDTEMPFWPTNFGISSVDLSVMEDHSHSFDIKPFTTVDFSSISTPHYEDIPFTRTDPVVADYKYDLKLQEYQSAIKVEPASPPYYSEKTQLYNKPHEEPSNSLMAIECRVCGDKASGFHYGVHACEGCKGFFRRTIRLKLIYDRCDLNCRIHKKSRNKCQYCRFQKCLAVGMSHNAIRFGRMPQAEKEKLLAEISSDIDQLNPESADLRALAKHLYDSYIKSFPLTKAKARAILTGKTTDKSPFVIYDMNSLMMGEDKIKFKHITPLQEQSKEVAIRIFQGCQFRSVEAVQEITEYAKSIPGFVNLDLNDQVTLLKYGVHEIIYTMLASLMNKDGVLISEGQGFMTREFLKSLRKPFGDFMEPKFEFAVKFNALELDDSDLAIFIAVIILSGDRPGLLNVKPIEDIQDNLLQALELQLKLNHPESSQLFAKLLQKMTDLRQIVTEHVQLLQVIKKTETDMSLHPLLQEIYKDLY
# Method in brief: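 Reporter activation was scored by fluorescence of cleaved LiveBLAzer B/G substrate (1 h, room temperature) in PPARg-bla HEK293H cells previously treated 17 h at 37C with DMSO-dissolved compounds.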
# [5] = target: Peroxisome proliferator-activated receptor gamma (Homo sapiens) (UniProt P37231); assay: qHTS assay to identify small molecule antagonists of the peroxisome proliferator-activated receptor gamma (PPARg) signaling pathway (AID 743191; calls by dose curve; also: series mostly up to about 63 µM; nearly all actives have a fitted effect of over 30% in size)
# Method in brief: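 GeneBLAzer PPARg UAS-bla HEK293H cells carrying a UAS-driven beta-lactamase reporter were plated at 3000 cells/well, preincubated 5 h at 37C, then given compound for 17 h at 37C; LiveBLAzer B/G FRET substrate was read after 1 h at room temperature.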
# [6] = qHTS assay to identify small molecule antagonists of the peroxisome proliferator-activated receptor gamma (PPARg) signaling pathway - cell viability counter screen (AID 743194); also: nearly all actives have a fitted effect of over 55% in size
# Method in brief: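 PPARg-UAS-bla HEK293H cells were plated, rested 5 h at 37 C, then treated with compounds plus rosiglitazone (50 nM final) for 17 h at 37 C; viability was then read by CellTiter-Glo luminescence after 30 min at room temperature.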
# [7] = qHTS assay for small molecule agonists of the antioxidant response element (ARE) signaling pathway (AID 743202; active = well fitted activation curve with a large enough effect in the signal ratio in the repeat runs, not every such curve was filed as active; the % refers to the signal ratio; also: potency is read from the fitted curve at half-maximal effect)
# Method in brief: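 Following a 16 h, 37 C exposure of reporter HepG2 cells (ARE-driven beta-lactamase, 2,000 cells/well) to compounds, FRET substrate was applied for 2 h at room temperature and fluorescence intensity recorded.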
# [8] = qHTS assay for small molecule agonists of the antioxidant response element (ARE) signaling pathway - cell viability counter screen (AID 743203; calls by dose curve; also: nearly all actives have a fitted effect of over 55% in size)
# Method in brief: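 Viability counter screen: stably transfected ARE-bla HepG2 line, 16 hrs compound exposure at 37C/5% CO2, ATP-based CellTiter-Glo luminescence measured in the reporter wells.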
# [9] = qHTS assay for small molecule activators of the heat shock response signaling pathway - cell viability counter screen (AID 743209); also: nearly all actives have a fitted effect of over 50% in size
# Method in brief: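 Viability of HSE-bla HeLa cells is measured with CellTiter-Glo in the wells already used for the reporter read. Compound exposure lasts 5 h at 37 C, and luminescence is read after 30 min at room temperature.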
# [10] = qHTS assay to identify small molecule agonists of the peroxisome proliferator-activated receptor delta (PPARd) signaling pathway - cell viability counter screen (AID 743211); also: nearly all actives have a fitted effect of over 55% in size
# Method in brief: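 Luminescent ATP viability assay (CellTiter-Glo, 30 min RT) in UAS-bla HEK293H cells carrying the PPAR delta reporter construct, 3000 cells/well, after a 17 h compound treatment at 37 C.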
# [11] = qHTS assay to identify small molecule antagonists of the peroxisome proliferator-activated receptor delta (PPARd) signaling pathway - cell viability counter screen (AID 743213); also: nearly all actives have a fitted effect of over 50% in size
# Method in brief: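 Same-well viability: cells pre-incubated 5 h, dosed with compound plus 300 nM L165041, kept 17 h at 37 C, FRET substrate 2 h RT, then CellTiter-Glo 30 min RT and luminescence.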
# [12] = target: Peroxisome proliferator-activated receptor delta (Homo sapiens) (UniProt Q03181); assay: qHTS assay to identify small molecule antagonists of the peroxisome proliferator-activated receptor delta (PPARd) signaling pathway (AID 743215; active = well fitted inhibition curve with a large enough effect in the signal ratio in the repeat runs, not every such curve was filed as active; the % refers to the signal ratio;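 also: cells stimulated with agonist L165041 at 300 nM final during compound exposure; series mostly up to about 62 µM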)
# Chain of Peroxisome proliferator-activated receptor delta (Homo sapiens) (Q03181 whole entry, looked up): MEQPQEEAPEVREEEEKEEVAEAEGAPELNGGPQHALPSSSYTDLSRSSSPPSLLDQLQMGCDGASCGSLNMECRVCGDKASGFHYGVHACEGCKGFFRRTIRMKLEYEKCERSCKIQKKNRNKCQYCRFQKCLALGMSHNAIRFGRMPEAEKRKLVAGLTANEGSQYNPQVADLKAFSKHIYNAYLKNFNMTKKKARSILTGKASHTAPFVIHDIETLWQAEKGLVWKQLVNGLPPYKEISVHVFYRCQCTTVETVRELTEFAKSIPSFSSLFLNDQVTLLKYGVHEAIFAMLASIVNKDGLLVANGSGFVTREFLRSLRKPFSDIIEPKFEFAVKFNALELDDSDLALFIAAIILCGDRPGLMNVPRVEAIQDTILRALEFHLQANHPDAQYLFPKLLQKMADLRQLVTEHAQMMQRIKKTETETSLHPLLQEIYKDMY
# Method in brief: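 Plated HEK293H PPARd-bla cells rested 5 h at 37 C and 5% CO2. Compound, then agonist L165041 at 300 nM final, was added; 17 h at 37 C followed. Substrate loading, 2 h room temperature, fluorescence measured.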
# [13] = qHTS assay to identify small molecule agonists of the farnesoid-X-receptor (FXR) signaling pathway - cell viability counter screen (AID 743218); also: nearly all actives have a fitted effect of over 45% in size
# Method in brief: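 Viability of FXR-bla HEK 293T cells is measured by ATP-based CellTiter-Glo luminescence following 16 h compound treatment at 37 C and a prior 2 h room-temperature beta-lactamase substrate step.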
# [14] = qHTS assay to identify small molecule antagonists of the farnesoid-X-receptor (FXR) signaling pathway - cell viability counter screen (AID 743221; active = well fitted cell-killing curve with a large enough effect in the repeat runs, not every such curve was filed as active; also: nearly all actives have a fitted effect of over 50% in size)
# Method in brief: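 In GeneBLAzer FXR-UAS-bla HEK 293T cells stimulated with 50 uM chenodeoxycholic acid (final), compounds acted for 16 h at 37 C. Viability was assessed afterwards by CellTiter-Glo luminescence.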
# [15] = target: Vitamin D3 receptor (Homo sapiens) (UniProt P11473); assay: qHTS assay to identify small molecule antagonists of the vitamin D receptor (VDR) signaling pathway (AID 743223; active = well fitted inhibition curve with a large enough effect in the signal ratio in the repeat runs, not every such curve was filed as active; the % refers to the signal ratio)
# Chain of Vitamin D3 receptor (Homo sapiens) (P11473 whole entry, looked up): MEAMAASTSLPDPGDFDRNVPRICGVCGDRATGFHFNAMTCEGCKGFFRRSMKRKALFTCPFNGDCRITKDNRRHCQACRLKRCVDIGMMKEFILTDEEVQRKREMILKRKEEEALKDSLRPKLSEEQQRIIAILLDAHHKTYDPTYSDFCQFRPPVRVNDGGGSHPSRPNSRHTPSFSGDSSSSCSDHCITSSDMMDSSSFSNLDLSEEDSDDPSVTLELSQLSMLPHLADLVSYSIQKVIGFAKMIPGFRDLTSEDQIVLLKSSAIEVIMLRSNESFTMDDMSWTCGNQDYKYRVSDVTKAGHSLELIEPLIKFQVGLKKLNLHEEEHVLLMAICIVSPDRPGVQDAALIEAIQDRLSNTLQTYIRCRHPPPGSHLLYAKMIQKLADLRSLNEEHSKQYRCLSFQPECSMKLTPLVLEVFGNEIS
# Method in brief: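 Agonist 1alpha,25-dihydroxyvitamin D3 (3 nM in well) was added with each compound to VDR-bla cells preincubated 4 h. Cells stood 16 h at 37C, then FRET substrate 2 h at room temperature; fluorescence intensity recorded.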
# [16] = target: Bile acid receptor (Homo sapiens) (UniProt Q96RI1); assay: qHTS assay to identify small molecule antagonists of the farnesoid-X-receptor (FXR) signaling pathway (AID 743217; active = well fitted inhibition curve with a large enough effect in the signal ratio in the repeat runs, not every such curve was filed as active; the % refers to the signal ratio)
# Chain of Bile acid receptor (Homo sapiens) (Q96RI1 whole entry, looked up): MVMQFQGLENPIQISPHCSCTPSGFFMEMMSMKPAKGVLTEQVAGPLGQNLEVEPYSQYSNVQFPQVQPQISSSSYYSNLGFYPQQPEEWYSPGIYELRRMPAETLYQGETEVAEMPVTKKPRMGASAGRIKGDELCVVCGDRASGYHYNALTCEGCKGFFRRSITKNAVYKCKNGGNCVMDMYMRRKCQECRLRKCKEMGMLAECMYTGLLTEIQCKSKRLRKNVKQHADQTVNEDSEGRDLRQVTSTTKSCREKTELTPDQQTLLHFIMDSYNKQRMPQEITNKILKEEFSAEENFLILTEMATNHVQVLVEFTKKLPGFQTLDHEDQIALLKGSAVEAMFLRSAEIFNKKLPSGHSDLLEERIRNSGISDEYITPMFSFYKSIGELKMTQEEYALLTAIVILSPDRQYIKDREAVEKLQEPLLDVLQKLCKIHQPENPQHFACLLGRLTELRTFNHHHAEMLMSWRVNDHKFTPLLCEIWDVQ
# Method in brief: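 Screen of the Tox21 10K library in quantitative HTS format using FXR-UAS-bla HEK 293T reporter cells. Agonist chenodeoxycholic acid, 50 uM final, added with compounds; 16 h incubation at 37 °C; beta-lactamase FRET fluorescence measured.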
# [17] = target: Bile acid receptor (Homo sapiens) (UniProt Q96RI1); assay: qHTS assay to identify small molecule agonists of the farnesoid-X-receptor (FXR) signaling pathway (AID 743220; active = well fitted activation curve with a large enough effect in the signal ratio in the repeat runs, not every such curve was filed as active; the % refers to the signal ratio)
# Method in brief: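 FXR-UAS-bla HEK 293T cells carrying a UAS-driven beta-lactamase reporter were plated for 5 h at 37C/5% CO2, then exposed to DMSO-dissolved Tox21 10K compounds for 16 h at 37C. A LiveBLAzer B/G FRET substrate was loaded for 2 h at room temperature before fluorescence reading.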
# [18] = qHTS assay for small molecule activators of the heat shock response signaling pathway (AID 743210; active = well fitted activation curve with a large enough effect in the signal ratio in the repeat runs, with a control signal flat, not every such curve was filed as active; the % refers to the signal ratio; also: series mostly up to about 63 µM)
# Method in brief: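 Heat shock element–beta-lactamase HeLa reporter cells; qHTS with compounds for 5 h at 37 C; detection by FRET substrate fluorescence after 2.5 h at RT.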
# [19] = target: Vitamin D3 receptor (Homo sapiens) (UniProt P11473); assay: qHTS assay to identify small molecule agonists of the vitamin D receptor (VDR) signaling pathway (AID 743222; calls by dose curve)
# Method in brief: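 Fluorescence from cleaved LiveBLAzer B/G FRET substrate served as readout. VDR-bla cells had been treated 16 h at 37C with test compounds in DMSO, following a 4 h settling period, and substrate was loaded for 2 h at RT.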
SMILES,Potency [1],Potency [2],Potency [3],Potency [4],Potency [5],Potency [6],Potency [7],Potency [8],Potency [9],Potency [10],Potency [11],Potency [12],Potency [13],Potency [14],Potency [15],Potency [16],outcome [17],outcome [18],Potency [19]
CCCCC1(COC(=O)CCC(=O)O)C(=O)N(c2ccccc2)N(c2ccccc2)C1=O,inactive,inactive,inactive,inactive,inactive,inactive,inactive,inactive,inactive,inactive,inactive,inactive,inactive,inactive,inactive,,,,
Cc1cc(C)nc(NS(=O)(=O)c2ccc(N)cc2)n1,inactive,inactive,inactive,inactive,inactive,inactive,inactive,inactive,inactive,inactive,inactive,inactive,inactive,inactive,,inactive,inactive,,
CC(O)(P(=O)(O)O)P(=O)(O)O,inactive,inactive and 15.4 µM (active),inactive,inactive,inactive,inactive,inactive,inactive,inactive,inactive,inactive,,inactive,inactive,,,,,
CCCc1cc(=O)[nH]c(=S)[nH]1,inactive,inactive,inactive,inactive,inactive,inactive,inactive,inactive,inactive,inactive,inactive,inactive,inactive,inactive,,,,,
F[B-](F)(F)F,inactive,inactive,inactive,inactive,inactive,inactive,inactive and 27.6 µM (active),inactive,inactive,inactive,inactive,,inactive,inactive,inactive,,,inactive,
O=c1[nH]cnc2c1ncn2[C@H]1CC[C@@H](CO)O1,inactive,inactive,inactive,inactive,inactive,inactive,inactive,inactive,inactive,inactive,inactive,inactive,inactive,inactive,,,,,
NC1CCCCC1,inactive,30.8 µM (active) and inactive,inactive,inactive,inactive,inactive,inactive,inactive,inactive,inactive,inactive,inactive,inactive,inactive,inactive,,,,inactive
CS(=O)(=O)OCCCCOS(C)(=O)=O,inactive,inactive,inactive,inactive,inactive,inactive,inactive,inactive,inactive,inactive,inactive,inactive,inactive,inactive,inactive,,,,
CCOc1ccc(NC(C)=O)cc1,inactive,inactive,inactive,inactive,inactive,inactive,inactive,inactive,inactive,inactive,inactive,,inactive,inactive,inactive,inactive,inactive,,
CCCCNC(=O)NS(=O)(=O)c1ccc(C)cc1,inactive,inactive,inactive,inactive,inactive,inactive,inactive,inactive,inactive,inactive,inactive,inactive,inactive,inactive,inactive,inactive,inactive,inactive,
O=c1[nH]cc(F)c(=O)[nH]1,inactive,inactive,inactive,inactive,inactive,inactive,inactive,inactive,inactive,inactive,inactive,inactive,inactive,inactive,inactive,inactive,inactive,inactive,
CCCCCCCC(=O)OCC(COC(=O)CCCCCCC)OC(=O)CCCCCCC,inactive,inactive,inactive,inactive,inactive,inactive,inactive,inactive,inactive,inactive,inactive,inactive,inactive,inactive,inactive,inactive,inactive,,
CN(N=O)C(=O)N[C@@H]1[C@@H](O)[C@H](O)[C@@H](CO)O[C@@H]1O,inactive,inactive,inactive,inactive,inactive,inactive,inactive,inactive,inactive,inactive,inactive,inactive,inactive,inactive,inactive,inactive,inactive,inactive,
Nc1c2c(nc3ccccc13)CCCC2,inactive,4.86 µM (active) and 61.1 µM (active),inactive,inactive,inactive,inactive,inactive,inactive,inactive,inactive,inactive,,inactive,inactive,,,,,
CC1(C)S[C@@H]2[C@H](NC(=O)[C@H](N)c3ccccc3)C(=O)N2[C@H]1C(=O)O,inactive,inactive,inactive,inactive,inactive,inactive,inactive,inactive,inactive,inactive,inactive,,inactive,inactive,,,,,
